Experimental data as given in the supplement of paper PMC6411743.
± gives the standard deviation of the averaged measurements. About 5,400 targets were measured; listed, in parts, are those with the largest changes and a random draw of the rest.

Compound: Nc1nc2c(ncn2[C@@H]2O[C@H](COP(=O)(O)OP(=O)(O)OP(=O)(O)O)[C@@H](O)[C@H]2O)c(=O)[nH]1 [guanosine triphosphate]
Assay: NP40-soluble protein abundance relative to vehicle (solubility fold change) (ratio); higher = more soluble protein in presence of GTP
In short: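 Crude Jurkat lysate, prepared by Dounce homogenisation, was exposed to eight concentrations from 0.1 to 10 mM for 10 min at room temperature and then 3 min at 37 °C. Solubilisation used 0.8% NP40 with benzonase for 60 min at 4 °C, followed by ultracentrifugation and TMT labelling of the supernatant for LC-MS/MS. After vsn normalisation of intensities, each value is the fold change against the detergent-processed vehicle within each replicate, across three independent experiments.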

Chain of UniProt Q969P0 (Q969P0 whole entry): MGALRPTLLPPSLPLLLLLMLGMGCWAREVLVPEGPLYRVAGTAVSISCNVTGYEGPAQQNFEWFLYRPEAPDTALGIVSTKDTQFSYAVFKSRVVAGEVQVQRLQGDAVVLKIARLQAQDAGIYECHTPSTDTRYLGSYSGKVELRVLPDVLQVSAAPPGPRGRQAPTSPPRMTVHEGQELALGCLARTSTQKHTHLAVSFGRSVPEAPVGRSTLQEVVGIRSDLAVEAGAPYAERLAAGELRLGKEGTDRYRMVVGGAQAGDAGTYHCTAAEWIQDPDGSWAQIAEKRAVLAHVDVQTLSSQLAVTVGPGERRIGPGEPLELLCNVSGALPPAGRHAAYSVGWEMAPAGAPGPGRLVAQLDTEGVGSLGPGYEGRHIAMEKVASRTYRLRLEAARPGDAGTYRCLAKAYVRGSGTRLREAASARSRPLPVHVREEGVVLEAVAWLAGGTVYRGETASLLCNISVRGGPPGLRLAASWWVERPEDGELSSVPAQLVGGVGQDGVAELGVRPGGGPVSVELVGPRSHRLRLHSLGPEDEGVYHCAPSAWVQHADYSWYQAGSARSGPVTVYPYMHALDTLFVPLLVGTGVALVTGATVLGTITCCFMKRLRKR
Chain of UniProt Q9Y6V7 (Q9Y6V7 whole entry): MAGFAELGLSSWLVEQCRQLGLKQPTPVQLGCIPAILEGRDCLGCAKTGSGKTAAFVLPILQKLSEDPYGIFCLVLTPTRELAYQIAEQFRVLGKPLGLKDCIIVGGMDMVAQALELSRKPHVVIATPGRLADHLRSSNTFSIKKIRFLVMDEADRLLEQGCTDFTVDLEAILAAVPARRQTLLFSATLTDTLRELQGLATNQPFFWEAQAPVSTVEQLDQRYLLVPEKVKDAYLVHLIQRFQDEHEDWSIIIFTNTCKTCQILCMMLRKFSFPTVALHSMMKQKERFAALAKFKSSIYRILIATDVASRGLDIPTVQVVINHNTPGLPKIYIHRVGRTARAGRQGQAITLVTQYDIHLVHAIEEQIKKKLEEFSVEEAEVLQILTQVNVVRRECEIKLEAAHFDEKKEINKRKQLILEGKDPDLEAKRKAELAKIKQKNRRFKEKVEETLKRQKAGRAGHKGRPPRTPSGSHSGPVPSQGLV
Chain of UniProt Q9Y2A7 (Q9Y2A7 whole entry): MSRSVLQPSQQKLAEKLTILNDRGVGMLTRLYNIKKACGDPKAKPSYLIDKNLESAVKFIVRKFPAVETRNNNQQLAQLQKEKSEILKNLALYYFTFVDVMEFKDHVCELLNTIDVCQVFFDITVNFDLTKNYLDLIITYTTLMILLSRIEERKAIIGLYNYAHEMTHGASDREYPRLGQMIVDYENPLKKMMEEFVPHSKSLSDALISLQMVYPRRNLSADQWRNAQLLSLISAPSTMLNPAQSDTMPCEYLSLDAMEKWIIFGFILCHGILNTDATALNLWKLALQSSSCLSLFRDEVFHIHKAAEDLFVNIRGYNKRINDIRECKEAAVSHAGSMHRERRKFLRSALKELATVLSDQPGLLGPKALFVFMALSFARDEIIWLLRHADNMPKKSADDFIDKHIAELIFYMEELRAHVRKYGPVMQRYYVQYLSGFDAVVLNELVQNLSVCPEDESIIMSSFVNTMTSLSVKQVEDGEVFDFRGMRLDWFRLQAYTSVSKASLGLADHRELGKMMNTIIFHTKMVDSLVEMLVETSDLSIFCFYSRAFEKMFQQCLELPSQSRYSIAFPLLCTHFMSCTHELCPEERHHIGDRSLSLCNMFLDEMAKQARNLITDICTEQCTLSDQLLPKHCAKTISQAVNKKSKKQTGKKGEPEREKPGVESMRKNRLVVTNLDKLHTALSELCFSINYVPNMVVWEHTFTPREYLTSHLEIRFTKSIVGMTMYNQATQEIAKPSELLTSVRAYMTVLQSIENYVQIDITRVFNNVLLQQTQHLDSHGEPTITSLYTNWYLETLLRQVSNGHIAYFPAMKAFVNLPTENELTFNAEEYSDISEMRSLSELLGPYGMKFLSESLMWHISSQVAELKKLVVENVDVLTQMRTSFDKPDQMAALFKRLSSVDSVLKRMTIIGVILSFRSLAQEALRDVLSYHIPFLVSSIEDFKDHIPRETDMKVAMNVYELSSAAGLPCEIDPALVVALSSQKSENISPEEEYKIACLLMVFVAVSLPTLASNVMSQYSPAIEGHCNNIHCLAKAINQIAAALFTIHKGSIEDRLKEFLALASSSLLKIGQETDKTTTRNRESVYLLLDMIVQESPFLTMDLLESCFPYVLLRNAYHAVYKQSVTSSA
Chain of UniProt Q96ES7 (Q96ES7 whole entry): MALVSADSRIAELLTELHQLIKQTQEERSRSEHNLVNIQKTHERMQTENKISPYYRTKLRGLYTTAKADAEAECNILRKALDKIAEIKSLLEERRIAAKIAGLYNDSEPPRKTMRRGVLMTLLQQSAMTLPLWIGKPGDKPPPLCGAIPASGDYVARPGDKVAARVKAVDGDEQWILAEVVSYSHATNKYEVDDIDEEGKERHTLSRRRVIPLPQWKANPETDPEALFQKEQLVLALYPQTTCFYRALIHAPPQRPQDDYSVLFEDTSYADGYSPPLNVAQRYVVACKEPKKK
Chain of UniProt Q9BWJ5 (Q9BWJ5 whole entry): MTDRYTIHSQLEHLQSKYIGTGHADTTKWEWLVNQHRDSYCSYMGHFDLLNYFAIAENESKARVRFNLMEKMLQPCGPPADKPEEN
Chain of UniProt Q9NS23 (Q9NS23 whole entry): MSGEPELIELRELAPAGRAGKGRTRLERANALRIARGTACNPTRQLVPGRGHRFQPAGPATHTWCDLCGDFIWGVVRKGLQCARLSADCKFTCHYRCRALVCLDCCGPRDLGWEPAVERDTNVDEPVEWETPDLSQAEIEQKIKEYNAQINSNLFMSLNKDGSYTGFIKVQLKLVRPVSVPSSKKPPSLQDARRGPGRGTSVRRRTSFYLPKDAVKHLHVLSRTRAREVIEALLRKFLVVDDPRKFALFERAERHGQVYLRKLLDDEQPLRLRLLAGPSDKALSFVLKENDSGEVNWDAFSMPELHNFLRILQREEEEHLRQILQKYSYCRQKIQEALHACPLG
Chain of UniProt Q92828 (Q92828 whole entry): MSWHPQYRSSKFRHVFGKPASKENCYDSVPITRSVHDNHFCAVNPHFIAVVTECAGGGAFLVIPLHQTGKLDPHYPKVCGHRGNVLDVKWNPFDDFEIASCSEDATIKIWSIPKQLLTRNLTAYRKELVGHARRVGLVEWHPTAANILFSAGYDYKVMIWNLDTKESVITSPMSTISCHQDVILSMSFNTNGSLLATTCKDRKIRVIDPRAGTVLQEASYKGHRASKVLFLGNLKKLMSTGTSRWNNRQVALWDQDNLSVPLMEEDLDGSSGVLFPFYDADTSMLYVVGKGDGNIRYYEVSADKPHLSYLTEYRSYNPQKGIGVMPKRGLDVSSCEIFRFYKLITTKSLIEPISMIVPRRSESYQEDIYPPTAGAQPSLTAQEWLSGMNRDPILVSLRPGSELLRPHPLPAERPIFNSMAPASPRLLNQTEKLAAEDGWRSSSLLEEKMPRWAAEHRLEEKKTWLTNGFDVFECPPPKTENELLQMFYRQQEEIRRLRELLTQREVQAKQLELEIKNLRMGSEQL
Chain of UniProt Q96BS2 (Q96BS2 whole entry): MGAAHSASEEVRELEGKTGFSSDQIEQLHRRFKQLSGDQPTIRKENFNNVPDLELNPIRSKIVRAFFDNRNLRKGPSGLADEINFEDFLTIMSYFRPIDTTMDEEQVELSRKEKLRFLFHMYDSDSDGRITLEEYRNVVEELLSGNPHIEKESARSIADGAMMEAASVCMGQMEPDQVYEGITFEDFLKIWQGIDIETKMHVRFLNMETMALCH
Chain of UniProt Q9NR28 (Q9NR28 whole entry): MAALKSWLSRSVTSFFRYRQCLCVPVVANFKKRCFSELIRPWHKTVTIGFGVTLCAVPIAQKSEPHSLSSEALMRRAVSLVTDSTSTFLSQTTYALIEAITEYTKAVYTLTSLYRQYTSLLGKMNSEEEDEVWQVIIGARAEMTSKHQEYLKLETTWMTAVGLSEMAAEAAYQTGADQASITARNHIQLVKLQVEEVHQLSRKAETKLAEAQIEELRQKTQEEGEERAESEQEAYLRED
Chain of UniProt Q9BPX3 (Q9BPX3 whole entry, looked up): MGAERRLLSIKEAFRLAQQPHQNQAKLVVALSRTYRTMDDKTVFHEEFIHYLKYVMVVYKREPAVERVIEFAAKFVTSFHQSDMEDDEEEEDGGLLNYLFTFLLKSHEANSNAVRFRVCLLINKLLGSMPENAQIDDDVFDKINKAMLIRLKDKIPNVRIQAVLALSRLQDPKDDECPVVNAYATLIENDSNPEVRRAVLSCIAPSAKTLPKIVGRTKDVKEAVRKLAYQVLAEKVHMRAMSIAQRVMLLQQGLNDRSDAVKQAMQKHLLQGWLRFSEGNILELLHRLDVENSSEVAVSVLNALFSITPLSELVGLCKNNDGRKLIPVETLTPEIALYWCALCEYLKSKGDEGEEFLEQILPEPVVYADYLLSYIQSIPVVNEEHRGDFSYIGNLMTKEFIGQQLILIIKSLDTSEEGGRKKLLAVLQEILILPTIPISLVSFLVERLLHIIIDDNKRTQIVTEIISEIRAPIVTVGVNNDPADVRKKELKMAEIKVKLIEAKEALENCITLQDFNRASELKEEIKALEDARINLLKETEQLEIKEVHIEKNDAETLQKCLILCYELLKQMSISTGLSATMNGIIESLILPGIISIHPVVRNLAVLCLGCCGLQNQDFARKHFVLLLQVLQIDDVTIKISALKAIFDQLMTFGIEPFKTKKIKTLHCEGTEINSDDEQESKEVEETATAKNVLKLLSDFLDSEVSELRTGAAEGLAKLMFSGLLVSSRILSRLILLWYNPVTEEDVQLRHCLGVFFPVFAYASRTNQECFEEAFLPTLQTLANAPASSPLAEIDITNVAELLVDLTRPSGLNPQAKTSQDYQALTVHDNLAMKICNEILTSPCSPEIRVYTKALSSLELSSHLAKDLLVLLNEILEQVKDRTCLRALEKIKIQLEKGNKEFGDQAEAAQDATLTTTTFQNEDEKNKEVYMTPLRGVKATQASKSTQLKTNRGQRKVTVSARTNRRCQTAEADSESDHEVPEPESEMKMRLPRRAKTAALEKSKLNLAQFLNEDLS

Target	NP40-soluble protein abundance (concentration: 0.1mM)	NP40-soluble protein abundance (concentration: 0.5mM)	NP40-soluble protein abundance (concentration: 1mM)	NP40-soluble protein abundance (concentration: 2mM)	NP40-soluble protein abundance (concentration: 4mM)	NP40-soluble protein abundance (concentration: 6mM)	NP40-soluble protein abundance (concentration: 8mM)	NP40-soluble protein abundance (concentration: 10mM)
UniProt Q9NR28|Q9NR28-2	0.964 ± 0.011	0.957 ± 0.055	0.972 ± 0.041	0.963 ± 0.075	0.976 ± 0.059	0.96 ± 0.068	0.94 ± 0.033	1.01 ± 0.035
DNAJB11 (UniProt Q9UBS4)	1.01 ± 0.027	1.02 ± 0.048	1.03 ± 0.059	1 ± 0.048	1.01 ± 0.051	1.02 ± 0.046	1.005 ± 0.0044	0.982 ± 0.029
UniProt Q9H0F7|Q9H0F7-2|A0A0J9YXT0	1.02 ± 0.063	1.03 ± 0.1	0.914 ± 0.011	0.986 ± 0.12	0.932 ± 0.065	0.904 ± 0.032	0.864 ± 0.061	0.882 ± 0.065
JARID2 (UniProt Q92833)	0.971 ± 0.078	1.07 ± 0.11	1.09 ± 0.088	1.08 ± 0.087	1.05 ± 0.04	1.05 ± 0.088	1.18 ± 0.04	1.15 ± 0.026
NHP2 (UniProt Q9NX24)	0.959 ± 0.056	0.942 ± 0.054	1.02 ± 0.069	1.09 ± 0.067	1.2 ± 0.096	1.39 ± 0.16	1.45 ± 0.16	1.75 ± 0.35
NCAPG (UniProt Q9BPX3)	0.992 ± 0.015	1.06 ± 0.016	0.986 ± 0.03	1.03 ± 0.044	0.978 ± 0.042	1.01 ± 0.047	0.987 ± 0.056	1.01 ± 0.031
UniProt Q9Y2X0-2|Q9Y2X0-3|Q9Y2X0	1.09 ± 0.2	1.07 ± 0.21	1.04 ± 0.17	1.16 ± 0.28	1.08 ± 0.21	1.11 ± 0.16	1.12 ± 0.18	1.04 ± 0.19
UniProt Q9Y2A7|Q9Y2A7-2	0.9505 ± 0.0043	1.002 ± 0.0081	0.972 ± 0.055	0.982 ± 0.015	0.991 ± 0.034	0.9641 ± 0.0054	1.02 ± 0.026	0.973 ± 0.011
UniProt Q96BY9|H0YAZ1	1.08 ± 0.15	1.08 ± 0.064	1.09 ± 0.15	1.1 ± 0.094	1.03 ± 0.11	1.01 ± 0.1	1.05 ± 0.19	1.07 ± 0.22
TESC (UniProt Q96BS2)	1.01 ± 0.035	0.983 ± 0.071	0.985 ± 0.095	0.968 ± 0.16	0.907 ± 0.074	0.932 ± 0.092	0.926 ± 0.073	0.915 ± 0.09
UniProt Q969P0|Q969P0-3	1.02 ± 0.066	1 ± 0.048	0.961 ± 0.07	0.956 ± 0.058	0.932 ± 0.069	0.932 ± 0.049	0.953 ± 0.053	0.919 ± 0.077
DDX49 (UniProt Q9Y6V7)	1.02 ± 0.056	1.01 ± 0.047	1.03 ± 0.026	1.05 ± 0.072	1.12 ± 0.037	1.19 ± 0.022	1.26 ± 0.076	1.21 ± 0.077
CORO2A (UniProt Q92828)	1.08 ± 0.12	1.09 ± 0.11	1.11 ± 0.049	1.19 ± 0.047	1.31 ± 0.056	1.42 ± 0.075	1.42 ± 0.1	1.42 ± 0.058
UniProt Q9NW08|Q9NW08-2	1.08 ± 0.03	1.13 ± 0.075	1.09 ± 0.12	1.15 ± 0.18	1.19 ± 0.16	1.16 ± 0.19	1.13 ± 0.18	1.09 ± 0.17
UniProt Q96ES7	1.21 ± 0.22	1.12 ± 0.13	1.25 ± 0.19	1.14 ± 0.12	1.26 ± 0.11	1.17 ± 0.11	1.38 ± 0.32	1.12 ± 0.096
UniProt Q9NZM5	0.985 ± 0.053	0.939 ± 0.14	1.04 ± 0.083	1.03 ± 0.17	1.05 ± 0.16	1.07 ± 0.21	1.18 ± 0.17	1.13 ± 0.093
SF3B5 (UniProt Q9BWJ5)	1.1 ± 0.16	1.11 ± 0.16	1.17 ± 0.23	1.27 ± 0.2	1.25 ± 0.21	1.33 ± 0.15	1.31 ± 0.19	1.38 ± 0.22
UniProt Q9UJX5|Q9UJX5-3|Q9UJX5-2	1.2 ± 0.19	1.24 ± 0.3	1.15 ± 0.19	1.27 ± 0.23	1.25 ± 0.27	1.23 ± 0.32	1.2 ± 0.23	1.13 ± 0.17
UniProt Q9NS23|Q9NS23-2|Q9NS23-3|Q9NS23-4|Q9NS23-5	0.978 ± 0.032	1.03 ± 0.098	1.04 ± 0.051	1.04 ± 0.058	1.05 ± 0.09	1.01 ± 0.022	0.971 ± 0.056	0.968 ± 0.11
DDX23 (UniProt Q9BUQ8)	1.04 ± 0.036	1.09 ± 0.067	1.19 ± 0.12	1.27 ± 0.075	1.55 ± 0.18	1.62 ± 0.19	1.89 ± 0.28	1.93 ± 0.23
RNF181 (UniProt Q9P0P0)	0.961 ± 0.027	0.925 ± 0.028	1.05 ± 0.077	1.03 ± 0.045	1.01 ± 0.013	1.02 ± 0.05	1.04 ± 0.1	1.09 ± 0.075
UniProt Q9H944|B7ZBQ3	1 ± 0.046	1.01 ± 0.05	0.928 ± 0.034	0.984 ± 0.019	0.976 ± 0.025	0.986 ± 0.029	0.9381 ± 0.0083	0.934 ± 0.029
RAB21 (UniProt Q9UL25)	0.998 ± 0.058	0.967 ± 0.036	0.87 ± 0.016	0.862 ± 0.011	0.837 ± 0.029	0.84 ± 0.039	0.812 ± 0.048	0.813 ± 0.093
PSMG3 (UniProt Q9BT73)	1.03 ± 0.027	1.09 ± 0.083	1.09 ± 0.058	1.07 ± 0.042	1.08 ± 0.054	0.999 ± 0.087	1.14 ± 0.087	1.04 ± 0.042
UniProt Q9NVI7-2	1.07 ± 0.062	1.16 ± 0.085	1.34 ± 0.083	1.56 ± 0.18	1.79 ± 0.32	1.9 ± 0.29	2.04 ± 0.29	2.11 ± 0.29
UniProt Q9H330|Q9H330-2	0.908 ± 0.04	0.876 ± 0.06	0.796 ± 0.083	0.809 ± 0.017	0.799 ± 0.035	0.834 ± 0.028	0.81 ± 0.074	0.833 ± 0.037
UniProt Q9HA47|Q9HA47-3|Q9HA47-4	1.01 ± 0.02	0.946 ± 0.037	1.05 ± 0.1	0.966 ± 0.056	0.98 ± 0.1	0.987 ± 0.034	0.983 ± 0.12	0.958 ± 0.024
UniProt Q96EM0	0.976 ± 0.19	0.971 ± 0.15	0.869 ± 0.093	0.892 ± 0.11	1.02 ± 0.026	0.929 ± 0.095	0.85 ± 0.16	0.895 ± 0.085
UniProt Q99828|Q99828-2	0.956 ± 0.08	0.981 ± 0.11	1.02 ± 0.081	1.02 ± 0.084	1.02 ± 0.092	1 ± 0.12	0.996 ± 0.11	0.911 ± 0.12
